This passage reports inhibition results from PubChem BioAssay AID1566 (Sanford-Burnham Center for Chemical Genomics, 2009).

The campaign covered roughly 290,000 compounds. About 1,800 (0.62%) were called active. The full list was thinned out, with actives kept by preference. Values without a mark were called inactive. Cut-off read from the data, not from the text of the source: active = inhibition above about 50%; inactive = the rest.

The nature of the assay: NOD2 signaling inhibitors, cell-based, luminescence, uHTS, HEK293 (AID 1566). The following applies: HEK293 NOD2/NF-kB luciferase reporter, at 4 µM, active compounds read high.
Regarding `COc1cc2cc(Br)cc(Br)c2nc1C`, the inhibition is 5.9%.
The figure for `CN(C(=O)Cn1nnc2ccccc2c1=O)C1CCCCC1` is 6.8%.
The figure for `N/C(=N\c1nc(CSc2ccc(Cl)cc2)cc(=O)[nH]1)Nc1ccccc1C(F)(F)F` is 2.8%; for `CCOC(=O)C1=C(c2ccccc2)O/C(=C(/C#N)C(F)(F)F)S1` it is 51.4% (active).
In the case of `O=[N+]([O-])c1ccc(N2CCN(c3ccc(Cl)nn3)CC2)c(Cl)c1` it was -52.2%; in that of `CCOC(=O)CC1C(=O)NCCN1c1nc2c(C)cccn2c(=O)c1/C=C1\SC(=S)N(CC(C)C)C1=O` (stereo not given), 51.8% (active); in that of `COC(=O)Cc1ccc(NC(=O)c2ccc(NC(=O)c3ccco3)cc2)cc1`, 0.9%.
As to `COc1ccc(CCC(=O)NNC(=O)c2cc(Cl)ccc2OC)cc1`, the inhibition was -4.6%.
The figure for `CCOC(=O)c1ccc(NC(=S)N2CCCC(C(=O)OCC)C2)cc1` (stereo not given) is -6%.
The figure for `C/C(=C\c1ccccc1)CN1CCN(Cc2ccc(C)o2)C(CCO)C1` (stereo not given) is -6.3%; for `COC(=O)C1=C(C)N(CCc2ccc(OC)cc2)C(=O)C1` it is -0.9%; for `Cc1noc(C)c1CSCC(=O)OCC(=O)NC1CCCCC1` it is 1.1%.
`CC1(C)CC(NC(=O)c2cccc3ccccc23)CC(C)(C)N1`: the inhibition was -1.7%.
The figure for `Cc1ccc(S(=O)(=O)Nc2ccccc2C(N)=O)cc1` is 0.2%; for `CCOC(=O)N1CCN(Cc2cc(Cl)c3cccnc3c2O)CC1` it is 11.2%; for `CCOc1ccc(N(CC(=O)N2CCN(c3ccccc3OC)CC2)S(=O)(=O)c2ccc(F)cc2)cc1` it is -13%.
As to `COc1ccc(NC(=O)N2CCCC(c3nc(-c4ccc(C(C)C)cc4)no3)C2)cc1` (stereo not given), the inhibition is 42.1%.
The figure for `Cc1ccc(C(=O)NNC(=O)c2ccc(NC(=O)C(C)(C)C)cc2)cc1` is 8.3%.
In the case of `Oc1ccc(Br)cc1CNc1ccccn1` it was -10.8%; in that of `COc1ccc(OC)c(NC(=O)CCCC(=O)NC2CCCCC2)c1`, 10.6%; in that of `N#CC(c1ccc(Cl)cc1)c1ccc2c(C(F)(F)F)cc(C(F)(F)F)nc2n1` (stereo not given), 44.4%.
Take `Cn1c(Oc2ccc(Cl)cc2)c(C=O)c2ccccc21`: the inhibition was 48.5%.
Regarding `Cc1ccc(C(=O)CSc2nnc3ccccn23)c(C)c1`, the inhibition is -52.8%.
Take `CC(=O)Nc1nc(C)c(C(C)=O)s1`: the inhibition is -12.2%.
`CCN(CC(=O)Nc1ccc(N2CCOCC2)cc1)C(=O)c1ccc(C#N)cc1`: the inhibition is 0.4%.
`CC(C(=O)Nc1cc([N+](=O)[O-])ccc1Cl)N1CCN(c2ccc(O)cc2)CC1` (stereo not given): the inhibition was 1.4%.
For `CC(=O)N1N=C(c2ccco2)CC1c1cccs1` (stereo not given), the inhibition was -8.2%.
The figure for `O=C(NN1CCOCC1)c1ccc(S(=O)(=O)N2CCCCC2)cc1` is 4.3%; for `CN1CCc2nc(NC(=O)COc3ccc4ccccc4c3)sc2C1` it is -39.7%.
In the case of `COc1ccccc1NC(=O)CN1CCCCC1` it was -4.7%; in that of `Cc1cc(C2=NNC(=NC3CCCCC3)SC2)c(C)n1-c1c(C)n(C)n(-c2ccccc2)c1=O`, 2%; in that of `CCCc1cc(C(=O)Nc2ccc(C(=O)c3ccc(F)cc3)cc2)n(C)n1`, 18.5%.
On to `CCc1c(C)sc(NC(=O)c2cc(-c3ccc(OC)c(OC)c3)on2)c1C#N`, for which the inhibition was 11.3%.
As to `CC(C)[C@H](NC(=O)OC(C)(C)C)C(=O)N/N=C/c1cccc2nccnc12`, the inhibition was 10.5%.
For the compound `Cc1nc(C)c(C(=O)N/N=C/c2cc(Br)ccc2O)s1`, the inhibition is 50.9% (active).
In the case of `Cc1ccc(-n2c(C)cc(C3=NNC(=NC4CC4)SC3)c2C)cc1C` it was -57.3%; in that of `CCCCNC(=S)N/N=C/c1cccc(OCC)c1O`, -5.1%; in that of `CCCCCCc1cc2cc(C(N)=O)c(=N)oc2cc1O`, 1.5%.
In the case of `CC(C)CNC(=S)N1CCN(c2nc(-c3ccc(Cl)cc3)cs2)CC1` it was 54.9% (active); in that of `Cc1nnsc1C(=O)NC1CCCc2c1cnn2-c1cc(F)cc(F)c1` (stereo not given), 21.9%.
For `c1ccc2c(c1)SCc1nnc(-c3ccncc3)n1-2`, the inhibition was 5.9%.
In the case of `Oc1ccc2ccccc2c1/C=N/Nc1nnc(-c2ncc[nH]2)c2ccccc12` it was 66.3% (active); in that of `O=C(CCC(=O)Nc1ccc(Cl)cc1Cl)N/N=C/c1ccc([N+](=O)[O-])o1`, 33.1%; in that of `COc1cc(NCc2ccccc2O)c2ncccc2c1`, -106%.
The figure for `Cc1ccc(NC(=O)c2cc(C)n(-c3ccccc3)c2C)cc1` is 52% (active).
For `O=C(O)CCCc1nc(-c2ccccc2)no1`, the inhibition was -10%.
The figure for `CC(=O)Oc1ccc(OC(C)=O)c2c1CC(C)=C(C)C2` is 33.6%; for `COc1ccc(/C=C2\SC(=S)N(CCC(=O)NC3C=CS(=O)(=O)C3)C2=O)cc1` (stereo not given) it is 11.8%.
On to `COc1ccccc1NCC(=O)N/N=C/c1c(O)ccc2ccccc12`, for which the inhibition is 25%.
Regarding `CCc1c(C)sc(NC(=O)c2cc(-c3ccc(O)cc3)on2)c1C#N`, the inhibition was 50.7% (active).
The figure for `COc1cc(/C=C2/SC(=O)NC2=O)ccc1OCc1ccccc1` is -9.8%; for `C/C(=N\Nc1ccc(C)c(Cl)c1)c1ccncc1` it is -32.8%; for `C#CC(=O)N(c1cc(OC)ccc1OC)C(C(=O)NC1CCCC1)c1cccs1` (stereo not given) it is 17%.
The figure for `COc1ccc(-c2nsc3c(N4CCCC4)ncnc23)cc1` is -61.9%; for `CCc1nnc(NC(=O)c2ccc(S(=O)(=O)N3CCc4ccccc4C3)cc2)s1` it is 25.4%; for `CC(C)CC(NC(=O)OC(C)(C)C)C(=O)NC(C(=O)N1CCCC1C(N)=O)C(C)C` (stereo not given) it is 4.1%.
The figure for `Cc1nc(N2CCN(c3ccccn3)CC2)c2c(C)c(C(=O)N3CCN(c4cccc(Cl)c4)CC3)sc2n1` is 38.7%; for `C/C(=N\NC(N)=S)C1=CCC2C3CC[C@H]4CC(O)CC[C@]4(C)C3CC[C@]12C` (stereo not given in full) it is 54.6% (active).
For the compound `C=CCc1cccc(/C=N/NC(=O)CNc2ccccc2)c1O`, the inhibition was 17.2%.
The figure for `CS(=O)(=O)c1cc([N+](=O)[O-])c(Sc2nc3ccccc3[nH]2)c([N+](=O)[O-])c1` is 4.3%; for `Cc1c(-c2nc(-c3ccc(C(F)(F)F)cc3)no2)n(C)oc1=O` it is -51.2%; for `N#C/C(=C(/O)COC(=O)c1ccccc1O)c1nc2ccccc2s1` it is 52.7% (active).
The figure for `Cc1ccccc1-c1cn(-c2ccccc2)c(=S)[nH]1` is -47.3%; for `NS(=O)(=O)c1ccc(NC(=O)COC(=O)CCc2ccc(S(=O)(=O)N3CCOCC3)cc2)cc1` it is -3%.
Take `CN(C)S(=O)(=O)c1ccc(C(=O)Nc2cc3c(cc2C(=O)O)OCCCO3)cc1`: the inhibition was 4%.
In the case of `Cc1cc(C(=O)N2CCN(Cc3ccccc3)CC2)ccc1[N+](=O)[O-]`, the inhibition is 6.4%.
For the compound `Cc1oc(-c2ccc3c(c2)OCCO3)cc1C(=O)O`, the inhibition is 79% (active).
In the case of `CCOc1ccc(-c2ccc(SCC(=O)Nc3nnc(CC)s3)nn2)cc1` it was -117%.
The figure for `Cc1nn(-c2ccc(NC(=O)c3ccncc3)cc2)c(C)c1Cl` is 50% (active).
With `COc1ccc(-n2c(=S)[nH]c3cc(C(=O)Nc4cccc(C)c4)ccc3c2=O)cc1`, the inhibition is -42%.
On to `Cc1ccc(C2(c3ccc(C)cc3)CC2C(=O)Nc2ccc([N+](=O)[O-])cc2O)cc1` (stereo not given), for which the inhibition is 52.6% (active).
Take `CSc1ccc(C2N=C(c3ccccc3)NO2)cc1` (stereo not given): the inhibition is -83.4%.
As to `O=C(OCc1nc2ccccc2s1)c1cc2ccccc2oc1=O`, the inhibition was -0.9%.
As for `CC1CCCN(c2ncnc3c2cnn3-c2ccccc2)C1` (stereo not given), the inhibition is -14.2%.
As for `Cn1c(N/N=C/c2cc3ccccc3nc2Cl)nc2ccccc21`, the inhibition was -51%.
With `O=C(CCc1nc(-c2ccccc2F)no1)NCCN1CCOCC1`, the inhibition is 9.2%.
For the compound `CN1C(=O)/C(=C\c2ccccc2F)Sc2ccc(C(=O)NC3CCN(Cc4ccccc4)CC3)cc21`, the inhibition was 58.2% (active).
In the case of `COc1ccc(-n2cnnc2SCC(=O)c2ccc(S(=O)(=O)N3CCOCC3)cc2)cc1` it was 2.6%.
For `CCOc1ccccc1NC(=S)N(CCN(C)C)C(C)c1ccncc1` (stereo not given), the inhibition is -15.1%.
Take `O=C(CCn1cccc1)NCc1ccc(Cl)cc1`: the inhibition is 5.1%.
The figure for `COCCn1c(Cc2cccn2C)nnc1SCC(=O)NCc1ccc2c(c1)OCO2` is 5.3%; for `C=CCn1c(O)c(C=Nc2ccc(CN3CCCCC3)cc2)c(=O)[nH]c1=S` it is 25.5%.
For the compound `Cc1ccc(OCC(=O)c2cc(C)n(CC(F)(F)F)c2C)c([N+](=O)[O-])n1`, the inhibition is 23%.
In the case of `CCn1c(SCC(=O)Nc2nc(-c3ccc(C)cc3)cs2)nnc1-c1ccccc1` it was 29%; in that of `Cc1cccc(C(=O)NC(=S)Nc2ccc3[nH]c(=O)[nH]c3c2)c1`, -10.1%; in that of `COc1ccc(/C=N/NC(=O)c2ccoc2C)cc1COc1ccc(Cl)cc1`, -42%.
As for `CCOc1ccc2[nH]c(=O)c(CN(CC3CCCN3CC)C(=O)NCc3ccccc3)cc2c1` (stereo not given), the inhibition was 13.6%.
In the case of `CCn1c(CNc2ccc(Cl)cc2)nnc1SCC(=O)OC1CCCCC1` it was 4.4%.
In the case of `Cc1ccc2nc(NC(=O)c3ccccn3)sc2c1` it was 76.3% (active); in that of `COc1cc(NC(=O)c2ccccc2)c(OC)cc1Cl`, -0.5%.

Usually inhibition stands for the relative decrease from the control value, in per cent.
